# Where “and” joins values, the source holds several entries; their conditions need not be identical. Equal values may be shown once. The whole screen tested about 5,500 compounds, of which about 2,000 (36%) were called active. Inconclusive results (about 18%) are left out. The list shows a part of the results. Values without a mark were called inactive. Cut-off read from the data, not from the text of the source: active = normalized growth mostly below about 0.91 (no sharp cut-off); inconclusive = no clear call, values can overlap the other calls; inactive = mostly above about 0.92.
# Experiment: chemical genetic growth profiling, strain panel (AID 1159580);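 note: tested at 20 µM; growth read once vehicle control cultures reached saturation at 30 °C; 1 = growth at the plate median or of vehicle wells; lower values mean less growth of the strain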
# Details: growth OD
smiles,measurement,setting,value
Cc1ccc(N(CC2=NCCN2)c2cccc(O)c2)cc1,normalized growth,"S. cerevisiae deletion strains, locus YJR075W, strain HOC1, hits give low values",0.967
same,normalized growth,"S. cerevisiae deletion strains, locus YKL009W, strain mrt4, hits give low values",0.99
same,normalized growth,"S. cerevisiae deletion strains, locus YKL068W, hits give low values",1
same,normalized growth,"S. cerevisiae deletion strains, locus YKL085W, strain MDH1 (second series), hits give low values",1.03
same,normalized growth,"S. cerevisiae deletion strains, locus YKL085W, strain MDH1, hits give low values",1.03
same,normalized growth,"S. cerevisiae deletion strains, locus YKL160W, strain elf1, hits give low values",1.01
same,normalized growth,"S. cerevisiae deletion strains, locus YKL190W, strain CNB1, hits give low values",1.01
same,normalized growth,"S. cerevisiae deletion strains, locus YKR001C, strain vps1, hits give low values",1.01
same,normalized growth,"S. cerevisiae deletion strains, locus YKR026C, strain gcn3, hits give low values",1.03
same,normalized growth,"S. cerevisiae deletion strains, locus YKR091W, strain srl3, hits give low values",1
same,normalized growth,"S. cerevisiae deletion strains, locus YLL001W, strain dnm1, hits give low values",1
same,normalized growth,"S. cerevisiae deletion strains, locus YLL026W, hits give low values",1.02
same,normalized growth,"S. cerevisiae deletion strains, locus YLL041C, strain sdh2, hits give low values",1.01
same,normalized growth,"S. cerevisiae deletion strains, locus YLR027C, strain aat2, hits give low values",1.01
same,normalized growth,"S. cerevisiae deletion strains, locus YLR039C, strain RIC1, hits give low values",1.06
same,normalized growth,"S. cerevisiae deletion strains, locus YLR058C, strain SHM2, hits give low values",1.01
same,normalized growth,"S. cerevisiae deletion strains, locus YLR102C, strain apc9, hits give low values",1.01
same,normalized growth,"S. cerevisiae deletion strains, locus YLR113W, strain HOG1, hits give low values",1.04
same,normalized growth,"S. cerevisiae deletion strains, locus YLR221C, strain rsa3, hits give low values",0.998
same,normalized growth,"S. cerevisiae deletion strains, locus YLR258W, strain gsy2, hits give low values",1
same,normalized growth,"S. cerevisiae deletion strains, locus YLR262C, strain YPT6 (second series), hits give low values",1.02
same,normalized growth,"S. cerevisiae deletion strains, locus YLR262C, strain YPT6, hits give low values",1.02
same,normalized growth,"S. cerevisiae deletion strains, locus YLR268W, strain sec22, hits give low values",0.947
same,normalized growth,"S. cerevisiae deletion strains, locus YLR320W, strain mms22, hits give low values",0.987
same,normalized growth,"S. cerevisiae deletion strains, locus YLR330W, strain CHS5, hits give low values",1.01
same,normalized growth,"S. cerevisiae deletion strains, locus YLR342W, strain FKS1 (second series), hits give low values",1.04
same,normalized growth,"S. cerevisiae deletion strains, locus YLR342W, strain FKS1, hits give low values",1.02
same,normalized growth,"S. cerevisiae deletion strains, locus YLR357W, strain rsc2, hits give low values",1.02
same,normalized growth,"S. cerevisiae deletion strains, locus YLR370C, strain arc18, hits give low values",1.01
same,normalized growth,"S. cerevisiae deletion strains, locus YLR371W, strain rom2, hits give low values",1.01
same,normalized growth,"S. cerevisiae deletion strains, locus YLR384C, strain iki3, hits give low values",1.02
same,normalized growth,"S. cerevisiae deletion strains, locus YLR418C, strain cdc73, hits give low values",0.955
same,normalized growth,"S. cerevisiae deletion strains, locus YML016C, strain PPZ1, hits give low values",1.01
same,normalized growth,"S. cerevisiae deletion strains, locus YML032C, strain rad52, hits give low values",0.819 (active)
same,normalized growth,"S. cerevisiae deletion strains, locus YML120C, strain ndi1, hits give low values",0.999
same,normalized growth,"S. cerevisiae deletion strains, locus YML124C, strain tub3, hits give low values",1.02
same,normalized growth,"S. cerevisiae deletion strains, locus YMR058W, strain fet3, hits give low values",1.02
same,normalized growth,"S. cerevisiae deletion strains, locus YMR078C, strain ctf18, hits give low values",1
same,normalized growth,"S. cerevisiae deletion strains, locus YMR125W, strain sto1, hits give low values",1.04
same,normalized growth,"S. cerevisiae deletion strains, locus YMR129W, hits give low values",1
same,normalized growth,"S. cerevisiae deletion strains, locus YMR205C, strain PFK2, hits give low values",1.02
same,normalized growth,"S. cerevisiae deletion strains, locus YMR223W, strain ubp8, hits give low values",0.973
same,normalized growth,"S. cerevisiae deletion strains, locus YMR231W, strain pep5, hits give low values",1.02
same,normalized growth,"S. cerevisiae deletion strains, locus YMR263W, strain SAP30, hits give low values",0.989
same,normalized growth,"S. cerevisiae deletion strains, locus YMR307W, strain GAS1, hits give low values",0.988 and 0.994
same,normalized growth,"S. cerevisiae deletion strains, locus YNL067W, strain RPL9B, hits give low values",0.967
same,normalized growth,"S. cerevisiae deletion strains, locus YNL071W, strain lat1, hits give low values",1.01
same,normalized growth,"S. cerevisiae deletion strains, locus YNL128W, strain TEP1, hits give low values",0.988
same,normalized growth,"S. cerevisiae deletion strains, locus YNL153C, strain GIM3, hits give low values",0.983
same,normalized growth,"S. cerevisiae deletion strains, locus YNL175C, strain NOP13, hits give low values",1.02
same,normalized growth,"S. cerevisiae deletion strains, locus YNL183C, strain NPR1, hits give low values",0.99
same,normalized growth,"S. cerevisiae deletion strains, locus YNL197C, strain WHI3, hits give low values",1.03
same,normalized growth,"S. cerevisiae deletion strains, locus YNL209W, strain ssb2, hits give low values",1.04
same,normalized growth,"S. cerevisiae deletion strains, locus YNL224C, strain SQS1, hits give low values",1.06
same,normalized growth,"S. cerevisiae deletion strains, locus YNL233W, strain BNI4, hits give low values",0.966
same,normalized growth,"S. cerevisiae deletion strains, locus YNL248C, strain rpa49, hits give low values",1.03
same,normalized growth,"S. cerevisiae deletion strains, locus YNL250W, strain rad50, hits give low values",0.841 (active)
same,normalized growth,"S. cerevisiae deletion strains, locus YNL271C, strain bni1, hits give low values",0.998
same,normalized growth,"S. cerevisiae deletion strains, locus YNL298W, strain CLA4, hits give low values",0.899 (active)
same,normalized growth,"S. cerevisiae deletion strains, locus YNL307C, strain MCK1, hits give low values",0.969
same,normalized growth,"S. cerevisiae deletion strains, locus YNL322C, strain KRE1 (second series), hits give low values",1.01
same,normalized growth,"S. cerevisiae deletion strains, locus YNL322C, strain KRE1, hits give low values",1 and 0.995
same,normalized growth,"S. cerevisiae deletion strains, locus YNR049C, strain mso1, hits give low values",1.02
same,normalized growth,"S. cerevisiae deletion strains, locus YNR052C, strain pop2, hits give low values",0.998
same,normalized growth,"S. cerevisiae deletion strains, locus YOL006C, strain TOP1, hits give low values",0.967
same,normalized growth,"S. cerevisiae deletion strains, locus YOL012C, strain htz1",1.24
same,normalized growth,"S. cerevisiae deletion strains, locus YOL147C, strain pex11, hits give low values",1.01
same,normalized growth,"S. cerevisiae deletion strains, locus YOR001W, strain rrp6, hits give low values",0.993
same,normalized growth,"S. cerevisiae deletion strains, locus YOR061W, strain CKA2, hits give low values",1.02
same,normalized growth,"S. cerevisiae deletion strains, locus YOR069W, strain VPS5, hits give low values",1.06
same,normalized growth,"S. cerevisiae deletion strains, locus YOR070C, strain gyp1, hits give low values",1
same,normalized growth,"S. cerevisiae deletion strains, locus YOR080W, strain dia2, hits give low values",1.04
same,normalized growth,"S. cerevisiae deletion strains, locus YOR083W, strain WHI5 (second series), hits give low values",1.03
same,normalized growth,"S. cerevisiae deletion strains, locus YOR083W, strain WHI5, hits give low values",0.969
same,normalized growth,"S. cerevisiae deletion strains, locus YOR106W, strain vam3, hits give low values",1.03
same,normalized growth,"S. cerevisiae deletion strains, locus YOR136W, strain idh2, hits give low values",1.01
same,normalized growth,"S. cerevisiae deletion strains, locus YOR144C, strain elg1, hits give low values",1.01
same,normalized growth,"S. cerevisiae deletion strains, locus YOR184W, strain ser1, hits give low values",0.975
same,normalized growth,"S. cerevisiae deletion strains, locus YOR231W, strain MKK1, hits give low values",1.02
same,normalized growth,"S. cerevisiae deletion strains, locus YOR265W, strain rbl2, hits give low values",1
same,normalized growth,"S. cerevisiae deletion strains, locus YOR270C, strain vph1, hits give low values",1.06
same,normalized growth,"S. cerevisiae deletion strains, locus YOR290C, strain snf2, hits give low values",1.02
same,normalized growth,"S. cerevisiae deletion strains, locus YOR316C, strain cot1, hits give low values",1.01
same,normalized growth,"S. cerevisiae deletion strains, locus YPL051W, strain arl3, hits give low values",1
same,normalized growth,"S. cerevisiae deletion strains, locus YPL055C, strain LGE1, hits give low values",0.908
same,normalized growth,"S. cerevisiae deletion strains, locus YPL078C, strain atp4, hits give low values",1.02
same,normalized growth,"S. cerevisiae deletion strains, locus YPL106C, strain sse1, hits give low values",1.01
same,normalized growth,"S. cerevisiae deletion strains, locus YPL240C, strain hsp82, hits give low values",1
same,normalized growth,"S. cerevisiae deletion strains, locus YPL241C, strain CIN2, hits give low values",1.04 and 1.01
same,normalized growth,"S. cerevisiae deletion strains, locus YPL256C, strain CLN2, hits give low values",1.05
same,normalized growth,"S. cerevisiae deletion strains, locus YPR119W, strain clb2, hits give low values",1
same,normalized growth,"S. cerevisiae deletion strains, locus YPR141C, strain kar3, hits give low values",1
same,normalized growth,"S. cerevisiae deletion strains, locus YPR163C, strain tif3, hits give low values",0.991
same,normalized growth,"S. cerevisiae deletion strains, locus YPR167C, strain met16, hits give low values",1.01
same,normalized growth,"S. cerevisiae deletion strains, strain wtn01, hits give low values",0.977
same,normalized growth,"S. cerevisiae strains, strain wild type, hits give low values",1
